Experiments:
Test in all cases: PBM binding z-score (relative to random genomic background probes); higher = stronger binding; sequences stand for … in GC…GCGATTGACAGCGTAGAATGAAGG
[1] = tested on: RARb homodimer (NR concentration 270 nM)
Procedure, shortened: (§1)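 Custom Agilent 4×180K protein-binding microarrays carried double-stranded probes. Their 34-nt variable regions held direct-repeat seeds, single-nucleotide variants, half-site ablations and random human genomic background sequences. Arrays were incubated 1 h with ligand-free nuclear receptor dimers in PBS pH 7.4, 2% milk, 0.02% Triton X-100, 1 mM DTT, 0.2 mg/mL BSA and 0.4 mg/ml salmon testes DNA. Antibodies against each partner (one per run) detected binding, and scanned fluorescence was regression-normalized. Binding z-scores use random background probes as reference.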

[2] = tested on: RARg:RXRa (NR concentration 270 nM, RXRa partner concentration 90 nM)
Procedure, shortened: as §1

[3] = tested on: RARg homodimer (NR concentration 270 nM)
Procedure, shortened: as §1

[4] = tested on: RXRa DBDmut IVT, anti-RXR (DBD mutation: RXRa K156A/R161A, NR concentration 90 nM)
Procedure, shortened: as §1

[5] = tested on: RXRa homodimer (NR concentration 180 nM)
Procedure, shortened: as §1

[6] = tested on: THRa:RXRa (NR concentration 90 nM, RXRa partner concentration 90 nM)
Procedure, shortened: as §1

[7] = tested on: THRa homodimer (NR concentration 90 nM)
Procedure, shortened: as §1

[8] = tested on: VDR homodimer (NR concentration 270 nM)
Procedure, shortened: as §1

Sequence | PBM binding z-score [1] | PBM binding z-score [2] | PBM binding z-score [3] | PBM binding z-score [4] | PBM binding z-score [5] | PBM binding z-score [6] | PBM binding z-score [7] | PBM binding z-score [8]
CGTCCAGGGTCAATGCTAGGTCAGTGAAAGCATT | 4.65 | 7.39 | 5.63 | 2.78 | 5.37 | 4.35 | 1.79 | 2.33
ATCGAAAGGTCGAAGAGGTGAGTATACACCGTTT | 2.74 | 4.11 | 4.08 | 0.936 | 4.41 | 2.73 | -0.077 | 0.745
ATCGAAAGGTCGTGAGGTCAGTATACAGAAAGGC | 4.83 | 6.17 | 5.53 | 2.13 | 6.57 | 4.25 | 3.19 | 3.51
CGTCCAAGGTCTGAGAGGTCAGTGAATGCCGAGT | 3.72 | 2.97 | 3.36 | 0.83 | 2.29 | 2.52 | 1.29 | 2.01
CCTCGGAGGACAACAGGACGTCAGAGCTGCCAGA | 0.189 | 0.272 | 1.12 | 0.0264 | -0.244 | 0.648 | -0.377 | -0.354
CCTCCGAGGACAACAGGAGGTCAGAGCTGCCAGA | 3.75 | 3.41 | 3.21 | 0.726 | 2.02 | 3.58 | 2.36 | 1.61
ATCTCTAGGTAAACGTTCAGTGAATCCCGAGGAT | -0.498 | 0.172 | 0.369 | -0.148 | 0.0015 | 0.136 | 0.162 | -0.489
AATACAGGGTTATCGTAGGCCAGAGTACGCACAG | 1.09 | 1.52 | 1.11 | 0.484 | 2.28 | 3.61 | 0.15 | 1.12
CCTTACGCGTCACTCCAGGTTATAGCATCGGAGT | 0.704 | 0.409 | 0.416 | 0.6 | 0.294 | 2.62 | 1.07 | 0.782
ATCTCTAGGTAACCAACTTCAGTGAATGCCGAAC | 0.171 | 0.209 | 0.26 | 0.264 | 0.158 | 0.65 | 0.878 | 0.195
CAAACTAGATCACAGAGGTCAAAGTCCGTGCGTA | 4.34 | 4.96 | 4.25 | 2.41 | 5.63 | 3.64 | 1.29 | 5.11
ATCTCTAGGTTACCAAGTTCAGTGAATGCCGAAC | 2.58 | 1.88 | 1.79 | 1.48 | 1.26 | 1.97 | 1.14 | 3.3
CGTCAACGTTCAAGGTAACGTAACAGAAAGCAGC | 0.184 | 0.115 | 0.672 | 0.181 | 0.245 | 1.48 | 0.849 | -0.423
ATCTCTAGGTAACCAAGTACAGTGAATGCCGAAC | 0.221 | 0.424 | 0.577 | 0.152 | 0.115 | 0.827 | 0.385 | 0.365
ACTATTAGTTGAATTAGGGCAACCGATACGACGC | 0.778 | 0.551 | 0.997 | 0.675 | 0.283 | 1.54 | 0.513 | 0.497
CCTGCTAGGTCAATGGTCAGCCAAAGCAGCTCGC | 3.05 | 3.38 | 4.35 | 1.48 | 2.23 | 2.06 | 0.619 | -0.16
CCTCGGAGGATAACAGGAGGTCAGAGCTGCCAGA | 2.61 | 2.32 | 2.11 | -0.476 | 1.73 | 2.4 | 0.791 | 0.96
ACTTACGGGTCGACGAGGTTATAGCACGCGTATA | 1.57 | 2.39 | 1.72 | 1.2 | 2.93 | 3.05 | 0.75 | 2.03
GCTATTAGTTGAAAAGGCAACCGAATGATTCTCG | -0.358 | 0.0252 | 0.283 | 0.693 | 0.0743 | -0.197 | -0.317 | 0.154

Sequence | PBM binding z-score [1] | PBM binding z-score [2] | PBM binding z-score [3] | PBM binding z-score [4] | PBM binding z-score [5] | PBM binding z-score [6] | PBM binding z-score [7] | PBM binding z-score [8]
TCTGCTAGGTCAGTCGGTCAGCTAACGAGCTGCC | 3.32 | 3.52 | 4.64 | 0.278 | 1.08 | 1.17 | 0.0132 | -1.13
ACTCGCAGGCCAAGTTTGGGTCACTCAAACAAAG | 2.5 | 2.65 | 1.73 | 0.0285 | 0.756 | 2.72 | 1.1 | 0.548
ACCCGGAGGACAAAGGTCAGAGCTACGCCAGTGA | 4.67 | 6.15 | 5.22 | 0.737 | 4.97 | 3.4 | 0.681 | 1.24
ATCTCTAGGTAACCAAGTTCTGTGAATGCCGAAC | 0.202 | 0.225 | 0.194 | -0.0032 | 0.246 | 0.718 | 0.76 | 0.355
CCAACTGGGGCAGAAAGGTTACCATACCATCCGG | 2.5 | 1.72 | 1.37 | -0.546 | 1.76 | 1.06 | 0.0988 | -0.202
GATACAGGATCAAGGCCAGAGTACGCGTATTGAT | 0.0211 | 0.189 | 0.325 | -0.499 | 0.195 | -0.265 | -0.214 | 0.147
GCTGCTAGGTCAGGTTGGACAGCTAACGGGTACG | 2.35 | 2.56 | 3.42 | 0.208 | 1.06 | 1.69 | 0.46 | 0.386
TCTTGCAGATCAGCAGGTTAAGAAAGCTGGCCAA | -0.126 | -0.0186 | -0.618 | -0.0927 | 0.33 | 0.0241 | -0.879 | -0.987
ATATGCAGGTTACATCCGGGTCATTCAGGCTATG | 2.86 | 4.04 | 2.1 | 0.784 | 3.53 | 3.97 | 2.19 | 2.77
TTACCAAGGTGAAGATCGTTGATCCCTCTGTAGA | 0.271 | 0.271 | 0.232 | -0.349 | 0.567 | 1.58 | 0.0556 | -0.499
TGTCAAAGTTCAAAGGTAACCTAAGTATCCACAC | 3.92 | 6.15 | 5.71 | 4.52 | 7.11 | 3.64 | 0.627 | 3.92
ATACCAAGGTGATCGTGAGGTTGTTGATACTAAC | 0.567 | 0.576 | 0.356 | 0.169 | 0.593 | 1.89 | 0.949 | 0.36
TCATATAGGCAAATGCTAGGTGAAAGTCCGATCT | 0.285 | 0.0737 | 0.0347 | 1.15 | 0.445 | 0.84 | 0.227 | -0.285
TAGCCTAAGTCATTGGGCCAGTATAGTACGCATC | -0.447 | 0.191 | 0.0194 | -0.879 | 0.156 | -0.214 | -0.958 | -0.312
CGTCAAAGTTCAACTAAGGTGACGTAAAGCACGC | 4.55 | 5.96 | 6.76 | 4.56 | 5.33 | 5.17 | 1.95 | 4.18
GCGACGGGGGCATCAGCAGGTTACCATAACTTAA | 2.43 | 5.01 | 2.7 | 3.03 | 3.26 | 3.25 | 1.61 | 1.88
CCTACTTGGCCAAAGGTCATTGATTCCAATGCTC | 4.5 | 5.37 | 4.64 | 2.06 | 6.05 | 3.3 | 1.25 | 2.51
TAGACTAGGTCATTCAGGGGCCAGTATAGAAAGC | 3.07 | 5.47 | 4.47 | 1.33 | 2.82 | 3.29 | 0.816 | 1.63
GCATATAGGTACTACAAGGTGAAAGTCCGATTGT | 0.507 | 0.382 | 0.475 | 0.291 | 0.615 | 3.49 | 0.882 | 0.179

Sequence | PBM binding z-score [1] | PBM binding z-score [2] | PBM binding z-score [3] | PBM binding z-score [4] | PBM binding z-score [5] | PBM binding z-score [6] | PBM binding z-score [7] | PBM binding z-score [8]
TGAAGGAGGTTATAAGATCAGGGAACGTTGCAAA | 0.457 | 1.11 | 0.942 | -0.654 | 1.56 | 0.689 | 0.0287 | 0.219
AATACAGGGACACTAGGCCAGAGTAGGTACGAAT | 0.487 | 0.347 | 0.984 | 0.0578 | -0.151 | 0.812 | 0.241 | 0.347
GCAGACCGGTGAAACGCAGGTAACTCAGGGTGGC | -0.498 | -0.367 | -0.32 | -1.11 | -0.345 | 0.683 | -0.854 | -0.771
TCGAGTAGGTTAGTCGGGGCATGCAGCCAACATA | 0.498 | -0.0315 | -0.00519 | 0.0884 | 0.113 | 0.978 | -0.26 | -0.157
CGTCCAAGGTCAGCAGGTCAGTGCAAGCGACGTG | 4.99 | 6.35 | 6.82 | 2.29 | 4.74 | 3.77 | 2.47 | 2.18
CAAACTAGGTTAAGAGGTCAAAGTCCGCTTCCCG | 4.7 | 5.88 | 5.15 | 2.2 | 6.79 | 3.89 | 1.83 | 4.48
ACAGACAGCTGATGAAGGTAACTCAGGCTATCAT | -0.303 | 0.146 | 0.225 | -0.306 | 0.083 | 0.595 | -0.25 | 0.0545
ATATGTAGGTTATCGGATCATTCAGTTTGCGCAT | 0.853 | 0.837 | 0.866 | 0.702 | 1.12 | 0.794 | 0.624 | 0.764
TAGCCTAGGTCAGATCCGGCCAGTATACGCTATA | 2.26 | 2.41 | 3.5 | -0.288 | 1.41 | 3.4 | 0.0339 | -0.271
AGTCAAAATTCATCTAGGTAACGTAAGATATGCT | -0.349 | 0.038 | 0.342 | 0.0782 | -0.00435 | 0.538 | 0.0978 | -0.296
ATCGAAAGGTCGTCAGGTGAGTATACAGAAAGGC | 2.67 | 4.34 | 3.83 | 2.04 | 4.71 | 3 | 1.33 | 1.8
AGCTCTAGGTAAAGTTCAGTGAAAGATCGATAGA | 2.32 | 1.94 | 2.58 | 1.43 | 0.97 | 0.941 | -0.0509 | 1.6
ATTTGTAGGTTAAGGGTCATTCAGGTTGGTTCGC | 3.97 | 5.34 | 4.15 | 2.49 | 6.91 | 3.76 | 2.55 | 5.33
TAGCCTAGGTCAGATCGGGACAGTATACGCTATA | 2.11 | 2.85 | 3.78 | -0.412 | 1.76 | 4.67 | 0.686 | -0.152
CGTCTAAGTTCAACTAAGGTAACGTAAAGCACGC | 3.13 | 4.18 | 4.79 | 4.84 | 3.54 | 4.95 | 2.6 | 4.24
GTACCAAGGAGAATAGGTCGTTGATGAGTAGGCG | 0.0836 | 0.268 | 0.222 | -0.343 | 0.654 | -0.111 | -0.986 | -0.123
CGTCAAAGTTCAACTAAGGTAACGTGAAGCACGC | 4.14 | 6.07 | 6.8 | 4.62 | 5.49 | 5.14 | 1.68 | 3.84
ATATGTAGGTTACCTCCGGGTCATTCAGGCTATG | 3.04 | 4.19 | 2.43 | 0.792 | 3.8 | 3.78 | 2.66 | 2.02
